Hits are enriched below; roughly 3.6% of the tested compounds scored in any of these assays.
SARS 3CLpro inh = SARS-CoV 3CLpro protease inhibition; recombinant SARS-CoV 3CLpro, quenched FRET peptide cleavage; inhibition, % at 6 µM; 290,000 compounds, 0.14% hits; AID 1706; in the data active = inhibition above about 12%
Autofluor counter = counter-screen for toxin protease inhibitors: compound fluorescence | AID 624483 | fluorescence intensity (test concentration not listed) | 360,000 compounds, 3.1% hits | compound autofluorescence counterscreen, microsphere flow cytometry; active compounds read high; in the data active = fluorescence intensity above about 16000; inconclusive = no clear call, values can overlap the other calls
BoNT-F LC inh = inhibitors of Botulinum neurotoxin F light chain protease; Multiplex microsphere protease cleavage assay, flow cytometry; inhibition, % at 10 µM; 360,000 compounds, 0.22% hits; AID 588497; in the data active = inhibition above about 35%, passing the limit was not always enough; inconclusive = no clear call, values can overlap the other calls; also: plate controls were buffer without enzyme for full effect and enzyme alone for no effect
Anthrax LF inh2 = inhibitors of Bacillus anthracis lethal factor protease | multiplex microsphere protease cleavage assay, LF | inhibition, % at 10 µM | P15917 | 360,000 compounds, 0.12% hits; also: plate controls were buffer without enzyme for full effect and enzyme alone for no effect
Target sequence (P15917 whole entry, looked up): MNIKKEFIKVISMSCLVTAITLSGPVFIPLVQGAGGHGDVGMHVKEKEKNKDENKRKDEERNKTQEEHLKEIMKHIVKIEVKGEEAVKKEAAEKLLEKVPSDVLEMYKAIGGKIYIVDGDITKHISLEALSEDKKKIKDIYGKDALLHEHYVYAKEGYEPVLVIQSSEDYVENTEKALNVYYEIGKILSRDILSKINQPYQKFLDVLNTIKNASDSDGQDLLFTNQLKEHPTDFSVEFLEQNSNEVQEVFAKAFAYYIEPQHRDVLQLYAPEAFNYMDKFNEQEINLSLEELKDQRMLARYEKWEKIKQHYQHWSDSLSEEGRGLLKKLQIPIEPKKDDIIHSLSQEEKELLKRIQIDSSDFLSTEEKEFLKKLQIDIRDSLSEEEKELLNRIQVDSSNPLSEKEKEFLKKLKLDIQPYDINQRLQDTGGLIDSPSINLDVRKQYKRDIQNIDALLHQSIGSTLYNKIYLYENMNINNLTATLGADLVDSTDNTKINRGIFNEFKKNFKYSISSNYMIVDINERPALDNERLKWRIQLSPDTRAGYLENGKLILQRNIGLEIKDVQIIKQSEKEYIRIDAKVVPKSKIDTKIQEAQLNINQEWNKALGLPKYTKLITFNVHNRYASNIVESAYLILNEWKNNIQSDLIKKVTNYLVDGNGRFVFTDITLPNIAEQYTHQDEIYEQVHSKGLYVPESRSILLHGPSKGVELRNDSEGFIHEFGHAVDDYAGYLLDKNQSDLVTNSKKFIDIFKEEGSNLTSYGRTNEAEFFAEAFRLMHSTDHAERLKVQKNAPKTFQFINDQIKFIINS
BoNT-A LC inh2 = blocks Botulinum neurotoxin A light chain protease; multiplex microsphere protease substrate cleavage, flow cytometry; inhibition, % at 10 µM; 360,000 compounds, 0.17% hits; also: plate controls were buffer without enzyme for full effect and enzyme alone for no effect
BJeLR viability = BJeLR cell viability loss; inhibition, % (no concentration beside the values); AID 1554; BJeLR (HRASV12) viability, CellTiter-Glo ATP luminescence, 48 h; 300,000 compounds, 0.17% hits; in the data active = inhibition above about 50%; inconclusive = no clear call, values can overlap the other calls
* hit, by the source's call; ? = inconclusive; / = no result given. Rule as the data show it, unless noted: active = inhibition above about 30%; inconclusive = no clear call, values can overlap the other calls; inactive = below that.

SMILES	SARS 3CLpro inh	Autofluor counter	BoNT-F LC inh	Anthrax LF inh2	BoNT-A LC inh2	BJeLR viability
CCOC(=O)c1oc2ccccc2c1CSc1nnnn1-c1ccc(OC)cc1	-3.4	21747*	3.3	-0.2	?	2.7
Cc1ccc(NC(=O)N/C=C/c2ccco2)c(C)c1	6.6	16016	2.2	1.6	2.4	1.8
Cc1occc1-c1nc(-c2ccncc2)no1	-9.4	21018*	3.2	-2.3	3.3	9.6
Oc1ccc(-n2cccc2/C=N/n2cnnc2)cc1	1.1	3399	-7.3	-9.6	-1.7	-4.9
COc1cc(NC2c3ncccc3C(=O)N2Cc2ccco2)cc(OC)c1 (configuration not stated)	2.8	20554*	-3.8	-9.4	-0.1	3.5
CCn1c2ccccc2c2cc(NC(=O)C(C)OC(=O)c3ccc(NC(=O)CC#N)cc3)ccc21 (configuration not stated)	/	8722	-3.9	17.4	2.1	/
COc1ccc([C@H]2CC(=O)C=C(c3cc4ccccc4s3)C2)cc1OC	/	4134	-4.5	-5.3	0.7	/
C=CCN1C(=O)C(CC(=O)Nc2ccc(OC)cc2)N(Cc2ccco2)C1=S (configuration not stated)	-4.4	22980*	-1.3	1.0	?	-0.9
COCCCn1c(=N)c(C(=O)NCc2ccc3c(c2)OCO3)cc2c(=O)n3ccccc3nc21	-3.2	22332*	-1.4	0.2	1.1	-5.7
CCOC(=O)Cc1csc(NC(=O)c2ccoc2C)n1	2.9	23823*	-1.4	-1.3	-2.2	/
COc1ccc(CNC(=O)Nc2ccccc2)cc1	12.2	4598	-6.2	-1.1	-0.7	3.3
O=C(Cn1cc(C(F)(F)F)cc(Cl)c1=O)NCc1ccccc1	3.6	5832	-2.4	0.2	-0.1	-15.3
COC(=O)c1ccc(NC(=O)CSCc2ccccc2C)cc1	4.8	22086*	3.0	-2.9	2.2	-18.7
COc1nc(NCc2cccnc2)nc(OC)n1	-2.8	16316*	-4.9	1.2	?	-1.3
Cc1cc(Br)ccc1S(=O)(=O)n1ccnc1C	0.7	4195	-2.8	-4.2	-0.9	1.6
COc1ccc(NC(=O)c2ccccc2NC(=O)NC2CCCCC2)cc1	-4.3	23203*	-1.7	-4.5	1.0	-6.7
CCCCc1cc(=O)oc2c(CN(C)C)c(O)c(Cl)cc12	3.0	23705*	-3.3	-1.6	-0.4	/
CCOc1cc(NS(=O)(=O)c2ccc(NC(C)=O)cc2)c(OCC)cc1NC(=O)C(C)C	-7.1	20625*	5.7	-7.8	3.2	13.9
NC(=O)c1cccn1Cc1cccc(Cl)c1	-3.8	10318	-10.1	-1.1	-0.8	17.6
Cc1ccc(S(=O)(=O)/C(C#N)=C/c2c(N3CCC(C(N)=O)CC3)nc3c(C)cccn3c2=O)cc1	1.4	8291	9.6	12.2	2.6	2.0
CC(C)c1ccccc1NC(=O)c1cnccn1	2.1	25411*	-5.2	-1.5	?	0.1
CCCOc1ccccc1OCC(=O)N1CCN(S(=O)(=O)c2ccc(Cl)cc2)CC1	/	8630	4.4	-3.6	0.9	/
CCCCOC(=O)c1cc(=O)[nH]c2ccccc12	0.8	22271*	2.1	-2.9	1.5	-6.9
Cn1c(SCc2nc(-c3ccc(Cl)cc3)no2)nnc1-c1ccccc1	7.5	20554*	-5.1	-2.6	-1.4	-1.8
COc1ccc(N(CC(=O)Nc2cccc(SC)c2)S(C)(=O)=O)cc1Cl	-0.5	3280	5.6	-0.6	-1.0	-2.5
SMILES	SARS 3CLpro inh	Autofluor counter	BoNT-F LC inh	Anthrax LF inh2	BoNT-A LC inh2	BJeLR viability
C#CCn1c(CCNC(=O)c2ccco2)nc2ccccc21	9.1	4414	8.0	0.1	-0.3	-7.9
O=C(Nc1ccccc1NC(=O)NC1CCCCC1)NC1CCCCC1	2.0	16874*	-3.3	-2.1	?	2.7
COc1cccc(-c2c(NC(=O)c3ccco3)n(-c3ccc(C)cc3)nc(C)c2=O)c1	1.3	16965*	-2.7	-2.5	-0.9	/
C=C1CCN([C@H](C(=O)NCc2ccco2)C(C)C)S(=O)(=O)c2ccccc21	/	3833	7.3	-2.0	-0.3	-3.7
Cc1cccc(CNC(=O)C2CCC(=O)N(CCCc3ccccc3)C2)c1 (configuration not stated)	/	3951	-1.6	3.2	0.1	/
Cc1cccc(C)c1NC(=O)c1sccc1SCc1cccc(C(F)(F)F)c1	1.3	17658*	-5.5	-1.8	-4.0	-6.2
O=C1[C@@H]2Cc3ccccc3CN2C(=O)N1c1cccc(F)c1	-4.1	8983	-5.3	0.8	0.5	-4.1
CC(C)(C)NC(=O)c1ccc2c(c1)N(CC(=O)N1CCCCC1)C(=O)C(C)(C)O2	-2.8	6777	-4.4	-3.6	-3.4	-7.1
CC(C)CNC(=O)C(=O)N/N=C/c1cccs1	2.4	18172*	-6.8	-0.7	-5.4	0.3
CCC(=O)Nc1nc2ccc([N+](=O)[O-])cc2s1	-6.0	/	/	/	/	0.7
Cc1cc(C(=O)NNC(=O)Cc2ccc(Cl)c(Cl)c2)c(C)o1	/	5058	1.7	-3.0	1.6	/
CC12CC3CC(C)(C1)CC(C(=O)NC1=NCCS1)(C3)C2	-3.3	6178	-17.0	-4.6	-1.5	2.0
O=C(Nc1cccnc1)c1cc(-c2cccnc2)nc2ccc(Br)cc12	-2.8	21271*	2.1	1.7	3.5	1.6
CC(=O)NC(Cc1cc(C)ccc1C)C(=O)N1CCN(C(=O)Nc2ccc(C(C)=O)cc2)CC1 (configuration not stated)	-2.4	17945*	-6.2	-4.1	?	-4.1
C=CCn1c(-c2cccnc2Cl)nc2cc(Cl)c(Cl)cc21	1.8	10599	1.8	0.5	2.0	6.2
O=C(/C=C/c1cccc([N+](=O)[O-])c1)N1CCN(S(=O)(=O)c2cccs2)CC1	-4.3	4809	-5.9	2.5	-1.2	-6.0
COC(=O)c1ccc(NC(=O)CSCc2ccccc2)cc1	3.4	2728	-3.1	1.1	0.7	-6.7
CCN(CC)C(=O)c1cccc(-c2csc(C(C)(O)c3cccc(F)c3)n2)c1 (configuration not stated)	/	3840	1.9	3.6	0.0	/
Cc1nn(CC(=O)NNC(=O)c2cccc(Br)c2)c(C)c1[N+](=O)[O-]	-4.7	3980	3.8	0.5	-0.1	7.1
Cc1c(Cl)cccc1NC(=O)CSc1nnc(CCNC(=O)OC(C)(C)C)o1	0.0	22523*	3.7	-0.9	1.8	1.8
O=C(CN1C(=O)COc2ccccc21)NCCCN1CCN(c2ccccc2F)CC1	0.2	4068	3.3	-3.0	1.5	9.8
CN(C)c1ncc(C(=O)O)cn1	1.9	16816*	-2.8	-1.4	-1.1	0.1
N#Cc1c(NC(=O)CSc2ncn[nH]2)sc2c1CCCCC2	0.4	22487*	-1.7	-0.6	?	-8.1

Screens deposited in PubChem BioAssay by several laboratories.
